# Source: PubChem BioAssay (National Center for Advancing Translational Sciences (NCATS))
# An excerpt weighted towards active compounds, which were near 7.2% of everything screened.
# FMDV antiviral: antivirals against foot and mouth disease virus | FMDV antiviral cell-based qHTS | Potency, µM (highest dose often 57.9 µM), for inactives: at the highest dose activity change, negative = inhibition, hits mostly inhibitors | hit rate 1.2% among 410,000 | AID 1159524; calls by dose curve; tested in HEK293T cells; note: read-out not given here; nearly all actives have a fitted effect of over 45% in size
# Marburg entry inh: Marburg virus entry inhibition; Marburg virus pseudotyped entry inhibition, cell reporter; Potency, µM (doses to about 37.8 µM), for the others: at the highest dose activity change, negative = inhibition, hits mostly inhibitors; hit rate 1.8% among 300,000; calls by dose curve; tested in HEK293 cells
# RE007 growth inh: less growth of the S. pombe RE007 Vpr strain; hit rate 0.21% among 360,000; AID 651644; S. pombe RE007 Vpr strain, BacTiter-Glo ATP luminescence, 24 h; Potency, µM (highest dose often 92.2 µM), for inactives: at the top dose activity change, negative = less growth, actives largely listed as inhibitors; active = well fitted falling curve with a large enough effect; inconclusive = small, poorly fitted or top-dose-only effect; inactive = no such curve, though single readings can be large or run the other way; note: nearly all actives have a fitted effect of over 50% in size
#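 Fission yeast RE007 carrying one integrated HIV-1 vpr copy, seeded at OD 0.01 in PMG+AL medium with 23 nL pinned compound. Grown 24 h at 30 degrees; viability read by BacTiter-Glo luminescence after 5 min.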
# HCV inhibitor: HCV inhibition | hit rate 3.4% among 340,000 | AID 651820 | Huh7.5.1 HCVcc-Cre infection, luciferase reporter, 44 h | Potency, µM (titrated, usually from 41.8 µM), for the others: at the highest dose activity change, negative = inhibition, hits mostly inhibitors
#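 HCVcc-Cre virus at an moi near 0.5 was added right after compound to cells cultured 4 h from seeding (1,000 cells/well). Luciferase activity was determined 44 h later, 15 min after substrate addition at RT.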
# Sm TGR block: inhibitors of Schistosoma mansoni thioredoxin glutathione reductase | Q962Y6 | purified TGR, DTNB reduction, TNB absorbance 405 nm | Potency, µM (top dose mostly 114 µM), inactives show at the top dose activity change, negative = inhibition, hits mostly inhibitors | hit rate 3% among 360,000; note: nearly all actives have a fitted effect of over 60% in size
#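 Kinetic colorimetric format: TGR-catalysed, NADPH-driven DTNB reduction monitored via TNB absorbance. Enzyme dispensed at 20 nM; compound exposure 15 min at room temperature before reaction start.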
# Lassa entry inh: inhibitors of Lassa virus binding or cell entry; Lassa virus pseudotype entry inhibition, cell reporter; Potency, µM (doses to about 37.9 µM), for the others: top-dose activity change, negative = inhibition, usual class: inhibitors; hit rate 1.2% among 300,000; calls by dose curve; tested in HEK293 cells; note: nearly all actives have a fitted effect of over 50% in size
# * hit, by the source's call; ? = inconclusive; . = not tested or not shown; ! = repeats disagree; [ ] = remark or other dose. Unless noted, calls come from the whole dose curve; as a rule, active = well fitted curve in the direction sought with a large enough effect; inconclusive = small, poorly fitted or top-dose-only effect, or another doubt; inactive = no such curve, though single readings can be large; an effect the other way counts as inactive or inconclusive. % is set by controls: 0 for no effect and ±100 for the full control effect; potency is the fitted concentration of half-maximal effect.
SMILES,FMDV antiviral,Marburg entry inh,RE007 growth inh,HCV inhibitor,Sm TGR block,Lassa entry inh
O=C(COc1ccccc1Cl)Nc1ccc(OCc2cc(=O)n3ccsc3n2)cc1,-11%,16%[46.1 µM],.,.,0%,-18%[46.1 µM]
Clc1ccc(Cn2c(CN3CCCC3)nc3ccccc32)cc1,.,3.2µM*!,.,-7%[8.37 µM],-21%,?
CN(C)C(=O)CCc1ccc2c3c([nH]c2c1)[C@]1(C)[C@@H](C(=O)N2CCCCC2)C[C@H](CC(=O)NCC24CC5CC(CC(C5)C2)C4)C(=O)N1CC3,-26%,0%,8%,-22%,.,.
CCc1ccccc1NC(=O)COCc1cc(-c2ccco2)on1,8%,.,.,.,-22%,0%[46.1 µM]
CCOc1ccc(NC(=O)c2sc3nc4n(c(=O)c3c2C)CCCC4)cc1,-17%,.,.,.,32µM*,-19%[46.1 µM]
CC(C)(C)c1ccc(CNc2ccc([N+](=O)[O-])cn2)cc1,-21%,?,-15%,10%,0%,?
COc1cc(NC(=O)c2cc3ccccc3cc2OC)ccc1NC(=O)c1cccs1,?,.,16%,3.2µM*,4%,.
CCOc1ccc(CCNC(=O)Cn2c(C)c3cnn(-c4ccccc4)c(=O)c3c2C)cc1,-18%,4%[46.1 µM],.,.,2%,-8%[46.1 µM]
Cc1nc2ccccc2n1/N=C/c1ccc([N+](=O)[O-])s1,?,?,?,4.5µM*,-13%,?
OCCN1CCN(CC(O)COc2ccc(C34CC5CC(CC(C5)C3)C4)cc2)CC1 (configuration not stated),-17%,?,23%,13µM*,0%,?
CCCSc1nnc(NC(=O)c2ccco2)s1,26%,?,-22%,14%,0%,-1%[46.1 µM]
Cc1cccc(Nc2c3c(nc4ccccc24)CCC3)c1,?,11µM*,-11%,?,6%,?
CCCOc1ccc2ccccc2c1/C=N/n1cnnc1,.,-10%,4%,?,1%,-6%
CCOC(=O)c1c(C=O)c(C)n(Cc2ccc(Cl)cc2)c1C,?,-3%,20%,8.9µM*,20%,-5%
CC(=NNC(=S)Nc1ccccc1Cl)c1ccccn1,7%,?,?,?,.,0.25µM*
C/C(N)=C(/C#N)C(=O)COC(=O)c1cc(-c2ccc(Br)cc2)nc2ccccc12,-13%,?,1%,10µM*,-1%,?
Cc1ccc(S(=O)(=O)N(C)C)cc1NC(=O)C(C)N(C)Cc1sccc1C (configuration not stated),16µM*,?,-7%,7.1µM*,-1%,.
COc1ccccc1N1CCN(c2nc(CNC(=O)C3CC34CCCC4)nc3ccccc23)CC1 (configuration not stated),-7%,.,.,.,.,.
O=C(COC(=O)c1ccc(O)cc1O)NC1CCS(=O)(=O)C1 (configuration not stated),8%,-2%[46.1 µM],26%,14%,6%,3%
CCC(=O)N1CCc2cc(Br)cc(S(=O)(=O)CCC(=O)N(CC)Cc3ccccc3)c21,-10%,16%[46.1 µM],.,.,-6%,-10%[46.1 µM]
CCCCSCCCNC(=O)c1cc(-c2cccnc2)nc2ccc(S(=O)(=O)N3CCC(C)CC3)cc12,-9%,.,.,.,0%,25%[46.1 µM]
Cc1cccc(Nc2nc(NCc3ccco3)nc(N3CCOCC3)n2)c1,-22%,2.3µM*,17%,?,6%,?
Cc1ccc(/C(C#N)=C\c2ccc(N3CCOCC3)o2)cc1,.,?,?,?,3.2µM*,0%
O=C1CSC(c2cn(-c3ccccc3)nc2-c2cc3ccccc3o2)N1Cc1ccccc1 (configuration not stated),2%,?,4%,?,-11%,4%
COc1ccc(NC2=Nc3ccccc3N3C2=Nc2c(c(C)nn2-c2ccc(C)cc2)C3c2cccnc2)cc1 (configuration not stated),-13%,3%,13%,?,9%,?
SMILES,FMDV antiviral,Marburg entry inh,RE007 growth inh,HCV inhibitor,Sm TGR block,Lassa entry inh
CSc1ccc(/C=N/n2c(Cc3ccc(Br)cc3)n[nH]c2=S)cc1,4%,25%[46.1 µM],2%,-20%,0%,?
CC(=O)Nc1ccc(OCC(O)Cn2c3ccccc3c3ccccc32)c(C)c1 (configuration not stated),22µM*,-13%,8%,?,7%,?
Cc1ccc(N(C(=O)c2nsc(Cl)c2Cl)C(C(=O)NC2CCCC2)c2ccc(O)cc2)cc1C (configuration not stated),-15%,?,6%,?,-3%,1.6µM*
CCCc1nnc2n1N=C(c1ccc(C)cc1)CS2,-10%,.,2%,-5%,45µM*,.
Cn1c(=O)n(C)c2cc(N3CCOCC3)c(NC(=O)c3ccc(C(C)(C)C)cc3)cc21,-14%,3%[46.1 µM],.,.,0%,-8%[46.1 µM]
CCC(C(=O)NC1CCCCC1)N(Cc1cccs1)C(=O)CCC(=O)Nc1cc(C)on1 (configuration not stated),-14%,?,8%,11µM*,-18%,?
CCn1ccc2cc(S(=O)(=O)N3CCC(C(=O)NCc4ccc(OC(C)C)cc4)CC3)ccc21,6%,.,.,.,-10%,-2%[46.1 µM]
CCC(=O)N1c2ccccc2CC1C(=O)NCCc1ccc(SC)cc1 (configuration not stated),-12%,.,.,.,5%,12%[46.1 µM]
CCOc1cc(S(=O)(=O)Nc2ccccc2CC)ccc1Cl,9%,-26%,12%,10µM*,-10%,-7%
O=C(/C=C/c1ccco1)c1ccc(O)cc1,.,.,.,.,3.5µM*,.
CC1=C(C(=O)Nc2cccc(C(F)(F)F)c2)C2(CCCCC2)OC1=O,-9%,?,.,.,-15%,-10%[46.1 µM]
CC(C)(C)OC(=O)N1CCC(c2c(C(=O)NCc3ccccc3)cnn2-c2ccc(F)cc2)CC1,-13%,.,.,.,12%,?
COC1=C(C(=O)c2ccccc2)C(=O)[C@@]2(CC=C(C)C)CC(C#N)C[C@@]1(CC=C(C)C)C2=O (some centres not stated),.,-16%[14.2 µM],.,.,.,-36%[14.3 µM]
COCCCNCCOCCOc1ccc(Cl)cc1C(C)(C)C,-25%,5.8µM*,8%,?,-3%,?
COC(=O)c1ccc(N2C(=O)CC(N3CCN(C(=O)c4ccco4)CC3)C2=O)cc1 (configuration not stated),0%,21%,2%,-4%,?,0%
CCCn1c(SCC(=O)N2CCCc3ccccc32)nnc1-c1ccco1,-18%,-2%,1%,2%,?,-8%
